DRD3 antagonist: blocks the human D3 dopamine receptor; P35462; D3R cells, DiscoveRx beta-arrestin luminescence, antagonist mode; hits give low values; max response, negative = inhibition, %; actives 2.5% (n = 360,000); AID 652054; in the data active means max response below about -50%; inconclusive means no clear call, values can overlap the other calls
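Cells expressing the human receptor were seeded at 1500 cells/well, incubated overnight at 37 degrees C in 5% CO2, then exposed to library compounds with dopamine controls for 90 minutes at 37 degrees C before luminescent detection.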
D1 antag: blocks dopamine activation of the human D1 receptor | actives 3.2% (n = 360,000) | activity change, negative = inhibition, % at 10 µM | AID 504652 | HEK293 TREx D1 cells, calcium flux, dopamine EC80; hits give low values | P21728; in the data active means activity change below about -30%
Target sequence (P21728 whole entry, looked up): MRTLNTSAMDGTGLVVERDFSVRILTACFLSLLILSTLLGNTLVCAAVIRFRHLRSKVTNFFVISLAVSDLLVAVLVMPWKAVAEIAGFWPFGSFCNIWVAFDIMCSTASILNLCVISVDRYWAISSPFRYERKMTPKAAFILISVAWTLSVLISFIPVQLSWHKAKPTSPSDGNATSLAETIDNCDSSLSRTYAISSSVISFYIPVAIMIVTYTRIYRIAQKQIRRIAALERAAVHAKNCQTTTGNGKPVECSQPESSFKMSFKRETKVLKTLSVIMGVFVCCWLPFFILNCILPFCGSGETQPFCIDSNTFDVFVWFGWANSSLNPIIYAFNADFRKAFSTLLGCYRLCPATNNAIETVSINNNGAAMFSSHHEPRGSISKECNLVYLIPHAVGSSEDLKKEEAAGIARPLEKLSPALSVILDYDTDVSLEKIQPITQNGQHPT
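Tetracycline-induced HEK293 Trex D1 cells, force-coupled to calcium, dye-loaded; compounds added and read 180 s, then EC80 dopamine added and calcium flux tracked kinetically another 180 s.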
D1 PAM: human D1 dopamine receptor positive modulation | AID 504651 | potentiation, % at 10 µM | HEK293 TREx D1 cells, calcium flux, dopamine EC20 potentiation | actives 0.036% (n = 360,000) | P21728; in the data active means potentiation above about 30%
DRD3 agonist: agonists of human D3 dopamine receptor; AID 652048; actives 0.58% (n = 410,000); D3R DiscoveRx beta-arrestin cells, luminescence, 90 min; max activation, %; in the data active means max activation above about 30%
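Agonist-mode cell screen: cells plated at 1500/well and incubated overnight at 37 °C, then exposed to library compounds for 90 min at 37 °C. Detection reagent was added for 30–60 min at room temperature, and luminescence was read.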
D1 agonist: activates the human D1 dopamine receptor; P21728; HEK293 T-REx D1 cells, calcium flux, agonist mode; activation, % at 2 µM; actives 1% (n = 360,000); in the data active means activation above about 30%
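Inducible HEK293 T-REx D1 cells, force-coupled to calcium signalling, were plated at 4000 cells/well with tetracycline and held overnight at 30 C. After no-wash calcium dye loading, compound-evoked calcium rise over 180 s flagged agonists.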
Numbers stand for hits; n = inactive; u = inconclusive; x = no result given. Sampled rows, rich in hits. Any-hit rate of the full collection: about 6%.

SMILES	DRD3 antagonist	D1 antag	D1 PAM	DRD3 agonist	D1 agonist
COc1ccc(N2CCN(CCCNC(=O)Nc3ccccc3)CC2)cc1	n	n	n	n	n
Cc1ccc(C(=O)NC(=S)N(C)C2CCCCC2)cc1	n	-41	n	n	n
O=C(CC(NS(=O)(=O)c1ccc(Cl)cc1)c1ccco1)N1CCc2ccccc21 (stereo not drawn)	-69	n	n	n	n
CC1CCN(CCC(=O)Nc2ccc(F)c(F)c2)CC1	-51	n	n	n	n
COc1ccccc1-c1c(C)nn2c(C)cc(C)nc12	n	-36	n	n	n
CC1Cc2ccccc2N1C(=O)CN1CCN(Cc2ccccc2)CC1 (stereo not drawn)	-78.4	n	n	n	n
O=C(CSc1ccccc1C(=O)O)NC1CCCCCC1	n	-38.7	n	n	n
CCN1CCOC(=O)C1CC(=O)Nc1ccc(Br)cc1 (stereo not drawn)	x	n	n	n	n
O=C(Cn1c(-c2cccs2)cc2cc(F)ccc21)NCCCN1CCN(c2ccccc2F)CC1	x	n	n	n	n
Cc1ccccc1OCc1ccc(-c2nc(C#N)c(NCCCN(C)C)o2)o1	x	n	n	n	43.9
COc1ccc(Cc2nnc(NCCO)[nH]c2=O)cc1	n	n	n	33	n
OC1(c2ccc(Cl)cc2)CCN(Cc2c[nH]c3ccccc23)CC1	-101	x	x	n	x
O=C(c1ccc(Cl)cc1)n1nc(-c2ccccc2)nc1NCc1ccco1	x	n	n	n	n
Cc1cc(Cn2nc(C(=O)NCc3cccc(C(F)(F)F)c3)cc2-c2ccccc2)on1	-60	n	n	n	n
Cc1ccsc1C(=O)C1CCCN(Cc2cccn2-c2ccc(Cl)cn2)C1 (stereo not drawn)	-67	n	n	n	n
COc1cccc(CNC(=O)Cn2nc3c(cc2=O)CCCC3)c1OC	x	n	n	n	n
COc1ccc(CCNC(=O)c2cc(-c3ccc(C)c(C)c3)nc3ccccc23)cc1OC	x	n	n	n	n
COc1ccc(C(=O)COC(=O)CCn2c(C)csc2=O)c(OC)c1	n	x	x	n	x
CCc1cc2c(=O)c(-c3cnn(-c4ccccc4)c3)coc2c(CN2CCOCC2)c1O	n	n	n	n	n
C=COCCNC(=O)Nc1ccc(Cl)c(Cl)c1	n	-57	n	n	47
CCN(CC)CCOC(=O)c1cccc(Cl)c1	n	n	n	n	n
CCOc1ccc(CCNC(=O)CCc2c(C)nc3c4c(C)cc(C)nc4nn3c2C)cc1	x	-36	n	n	n
O=C(Cn1c(=O)nc(-c2ccccc2)c2cc(Cl)ccc21)NCc1ccccc1	x	n	n	32	n
COc1cccc(/C=N/Nc2ncnc(Cl)c2N)c1O	n	n	n	n	n
COc1cc(CNCCc2ccc(F)cc2)ccc1OCc1ccc(Cl)nc1	n	-40.0	n	n	91.9
SMILES	DRD3 antagonist	D1 antag	D1 PAM	DRD3 agonist	D1 agonist
Cc1ccc(N(CC(=O)NC2CCCC2)C(=O)c2ccc(C)s2)cc1	n	n	n	n	n
Fc1cccc(CCN2CCN=C2Nc2ccccc2)c1	-74.1	n	n	n	n
CCc1ccc2nc3sc(C(=O)O)cc3cc2c1	n	n	n	n	255
CCOC(=O)C1CCCN(C(=O)c2cc3nc(-c4cccc(OC)c4)cc(C(F)(F)F)n3n2)C1 (stereo not drawn)	n	n	n	52	n
COCCCn1c(Cc2csc(Nc3ccccc3)n2)nnc1SCC(N)=O	n	-35.8	n	n	n
Cc1ccc2oc(=O)c3cc(C(=O)Nc4ccccc4C(N)=O)sc3c2c1	x	n	n	n	n
CCc1cc2c(cc3c(=O)n(CC(=O)NC(C)C)nc(CC)n32)s1	x	n	n	n	n
O=C(Nc1cc(Sc2ccccn2)cc([N+](=O)[O-])c1)c1cccc(Cl)c1	n	-35	n	n	n
C=C(CCC(=O)c1ccccc1)C(=O)c1ccccc1	-53.8	n	n	n	n
O=C(O)c1ccccc1C(=O)c1cccc2ccccc12	n	-36.6	n	n	n
CCOC(=O)N1CCN(C(=O)c2cc3c(-c4cccc(OC)c4)nn(C)c3s2)CC1	n	n	n	n	n
